{"source": "the supplement of paper PMC8728848", "binders": {"B1": {"name": "Tachylectin-2 (Tachypleus tridentatus), TAL2_TACTR (protein)", "chain": "VGGESMLRGVYQDKFYQGTYPQNKNDNWLARATLIGKGGWSNFKFLFLSPGGELYGVLNDKIYKGTPPTHDNDNWMGRAKKIGNGGWNQFQFLFFDPNGYLYAVSKDKLYKASPPQSDTDNWIARATEIGSGGWSGFKFLFFHPNGYLYAVHGQQFYKALPPVSNQDNWLARATKIGQGGWDTFKFLFFSSVGTLFGVQGGKFYEDYPPSYAHDNWLARAKLIGNGGWDDFRFLFF"}}, "experiment_in_all_cases": "glycan array binding signal (z-score within array); higher = stronger binding", "conditions_in_all_cases": "glycan notation: IUPAC condensed, linker removed", "key": {"Fuc(a1-2)Gal(b1-4)GlcNAc": {"molecular_target": "Fuc(a1-2)Gal(b1-4)GlcNAc", "outline": "(§1)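 The Consortium for Functional Glycomics database supplied 3228 glycan arrays, of which those lacking an available protein sequence were dropped. The binding signal, a within-array Z-score, was averaged across arrays of the same protein sequence and across linkers. Negative scores can be read as non-binding.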"}, "[1]": {"molecular_target": "Fuc(a1-2)[Gal(a1-4)]Gal(b1-4)GlcNAc", "outline": "as §1"}, "[2]": {"molecular_target": "Fuc(a1-2)[GalNAc(a1-3)]Gal(b1-4)GlcNAc(b1-2)Man(a1-3)[Fuc(a1-2)[GalNAc(a1-3)]Gal(b1-4)GlcNAc(b1-2)Man(a1-6)]Man(b1-4)GlcNAc(b1-4)GlcNAc", "outline": "as §1"}, "[3]": {"molecular_target": "Fuc(a1-2)[GalNAc(a1-3)]Gal(b1-4)GlcNAc(b1-3)Gal(b1-4)GlcNAc", "outline": "as §1"}, "[4]": {"molecular_target": "Fuc(a1-2)[GalNAc(a1-3)]Gal(b1-4)GlcNAc(b1-3)Gal(b1-4)GlcNAc(b1-3)Gal(b1-4)GlcNAc", "outline": "as §1"}, "[5]": {"molecular_target": "Fuc(a1-2)[GalNAc(a1-4)]Gal(b1-4)GlcNAc", "outline": "as §1"}, "[6]": {"molecular_target": "Gal(a1-4)Gal(b1-4)GlcNAc(b1-3)Gal(b1-4)Glc", "outline": "as §1"}, "Gal(a1-4)GlcNAc": {"molecular_target": "Gal(a1-4)GlcNAc", "outline": "as §1"}, "[7]": {"molecular_target": "Gal(b1-3)GlcNAc(b1-3)Gal(b1-4)Glc", "outline": "as §1"}, "[8]": {"molecular_target": "Gal(b1-3)GlcNAc(b1-3)Gal(b1-4)GlcNAc", "outline": "as §1"}, "[9]": {"molecular_target": "Gal(b1-4)GlcNAc(b1-2)Man(a1-3)[GlcNAc(b1-2)Man(a1-6)]Man(b1-4)GlcNAc(b1-4)GlcNAc", "outline": "as §1"}, "[10]": {"molecular_target": "Gal(b1-4)GlcNAc(b1-2)[Gal(b1-4)GlcNAc(b1-4)]Man(a1-3)[Gal(b1-4)GlcNAc(b1-2)[Gal(b1-4)GlcNAc(b1-6)]Man(a1-6)]Man(b1-4)GlcNAc(b1-4)GlcNAc", "outline": "as §1"}, "[11]": {"molecular_target": "Gal(b1-4)GlcNAc(b1-3)Gal(b1-4)GlcNAc", "outline": "as §1"}, "[12]": {"molecular_target": "Gal(b1-4)GlcNAc(b1-3)[Gal(b1-4)GlcNAc(b1-6)]Gal(b1-4)GlcNAc", "outline": "as §1"}, "[13]": {"molecular_target": "Gal3S(b1-4)[Fuc(a1-3)]Glc", "outline": "as §1"}, "Gal6S(b1-4)Glc": {"molecular_target": "Gal6S(b1-4)Glc", "outline": "as §1"}, "GalNAc(a1-3)GalNAc": {"molecular_target": "GalNAc(a1-3)GalNAc", "outline": "as §1"}, "[14]": {"molecular_target": "GlcNAc(a1-4)Gal(b1-4)GlcNAc(b1-3)Gal(b1-4)GlcNAc(b1-3)Gal(b1-4)GlcNAc", "outline": "as §1"}, "[15]": {"molecular_target": "GlcNAc(a1-6)Gal(b1-4)GlcNAc", "outline": "as §1"}, "GlcNAc(b1-3)Man": {"molecular_target": "GlcNAc(b1-3)Man", "outline": "as §1"}, "[16]": {"molecular_target": "GlcNAc(b1-3)[GlcNAc(b1-4)][GlcNAc(b1-6)]GlcNAc", "outline": "as §1"}, "[17]": {"molecular_target": "GlcNAc(b1-4)Gal(b1-4)GlcNAc", "outline": "as §1"}, "[18]": {"molecular_target": "GlcNAc(b1-4)GlcNAc(b1-4)GlcNAc(b1-4)GlcNAc(b1-4)GlcNAc", "outline": "as §1"}, "GlcNAc(b1-6)GalNAc": {"molecular_target": "GlcNAc(b1-6)GalNAc", "outline": "as §1"}, "Kdn(a2-3)Gal(b1-3)GalNAc": {"molecular_target": "Kdn(a2-3)Gal(b1-3)GalNAc", "outline": "as §1"}, "[19]": {"molecular_target": "Man(a1-2)Man(a1-2)Man(a1-6)[Man(a1-3)]Man", "outline": "as §1"}, "[20]": {"molecular_target": "Man(a1-2)Man(a1-3)[Man(a1-6)]Man(a1-6)[Man(a1-2)Man(a1-3)]Man(b1-4)GlcNAc(b1-4)GlcNAc", "outline": "as §1"}, "[21]": {"molecular_target": "Man(a1-3)[Man(a1-6)]Man(a1-6)[Man(a1-3)]Man", "outline": "as §1"}, "[22]": {"molecular_target": "Neu5Ac(a2-3)Gal(b1-4)GlcNAc", "outline": "as §1"}, "[23]": {"molecular_target": "Neu5Ac(a2-3)Gal(b1-4)GlcNAc(b1-3)Gal(b1-3)GlcNAc", "outline": "as §1"}}, "note": "Only a selection was taken, and the strongest signals are over-represented in it overall.", "data": [{"binder": "B1", "values": [{"measurement": "glycan array binding signal (z-score)", "setting": "Fuc(a1-2)Gal(b1-4)GlcNAc", "result": -0.309}, {"measurement": "glycan array binding signal (z-score)", "setting": "[1]", "result": -0.436}, {"measurement": "glycan array binding signal (z-score)", "setting": "[2]", "result": 4.37}, {"measurement": "glycan array binding signal (z-score)", "setting": "[3]", "result": 4.29}, {"measurement": "glycan array binding signal (z-score)", "setting": "[4]", "result": 4.11}, {"measurement": "glycan array binding signal (z-score)", "setting": "[5]", "result": 3.88}, {"measurement": "glycan array binding signal (z-score)", "setting": "[6]", "result": -0.296}, {"measurement": "glycan array binding signal (z-score)", "setting": "Gal(a1-4)GlcNAc", "result": 0.001}, {"measurement": "glycan array binding signal (z-score)", "setting": "[7]", "result": -0.315}, {"measurement": "glycan array binding signal (z-score)", "setting": "[8]", "result": -0.357}, {"measurement": "glycan array binding signal (z-score)", "setting": "[9]", "result": -0.295}, {"measurement": "glycan array binding signal (z-score)", "setting": "[10]", "result": -0.294}, {"measurement": "glycan array binding signal (z-score)", "setting": "[11]", "result": -0.367}, {"measurement": "glycan array binding signal (z-score)", "setting": "[12]", "result": -0.43}, {"measurement": "glycan array binding signal (z-score)", "setting": "[13]", "result": -0.39}, {"measurement": "glycan array binding signal (z-score)", "setting": "Gal6S(b1-4)Glc", "result": -0.268}, {"measurement": "glycan array binding signal (z-score)", "setting": "GalNAc(a1-3)GalNAc", "result": 4.41}, {"measurement": "glycan array binding signal (z-score)", "setting": "[14]", "result": 3.96}, {"measurement": "glycan array binding signal (z-score)", "setting": "[15]", "result": 4.99}, {"measurement": "glycan array binding signal (z-score)", "setting": "GlcNAc(b1-3)Man", "result": -0.096}, {"measurement": "glycan array binding signal (z-score)", "setting": "[16]", "result": -0.413}, {"measurement": "glycan array binding signal (z-score)", "setting": "[17]", "result": 1.17}, {"measurement": "glycan array binding signal (z-score)", "setting": "[18]", "result": 0.004}, {"measurement": "glycan array binding signal (z-score)", "setting": "GlcNAc(b1-6)GalNAc", "result": 1.42}, {"measurement": "glycan array binding signal (z-score)", "setting": "Kdn(a2-3)Gal(b1-3)GalNAc", "result": -0.296}, {"measurement": "glycan array binding signal (z-score)", "setting": "[19]", "result": -0.33}, {"measurement": "glycan array binding signal (z-score)", "setting": "[20]", "result": -0.173}, {"measurement": "glycan array binding signal (z-score)", "setting": "[21]", "result": -0.344}, {"measurement": "glycan array binding signal (z-score)", "setting": "[22]", "result": -0.374}, {"measurement": "glycan array binding signal (z-score)", "setting": "[23]", "result": -0.256}]}]}
